Test: changes in parasitized red cell lysis, either direction – P. falciparum Indochina, OD700, 3 h, PSAC antagonist project, primary screen (AID 1156)
Details: P. falciparum-infected erythrocytes, osmotic lysis, higher = more signal, called active from +8 up or from −8 down

z-score, inactive:
C=CCOC(=O)[C@@H]1[C@H]2C(=O)O[C@H](c3ccccc3)[C@H](c3ccccc3)N2[C@H](c2ccc(OCCOC(=O)[C@H]3C[C@H]4C(=O)N5CCC[C@H]5C(=O)N4[C@H]3c3ccc(O)cc3)cc2)[C@@]12C(=O)Nc1ccccc12 -2.79, C[C@@H]1CC[C@H]2C(=O)N3[C@@H](CC[C@@H](C)[C@@H]3c3cccc(N4CCOCC4)c3)C(=O)N2[C@H]1c1cccc(N2CCOCC2)c1 0.567, COc1ccc(-c2ccccc2[C@@H]2N[C@H](C(=O)O)CC[C@H]2C)cc1 1.42, CN1CCC(CCCO)=CC1C1CC1 (configuration not stated) -1.01, C=CCC(OC(C)=O)[C@@H]1[C@@H](N(Cc2cc3ccccc3o2)C(=O)c2ccc(C)cc2)c2cc(OCCCO)ccc2N1C(=O)c1ccc2ccccc2n1 (some centres not stated) -0.629, C[C@H]1COC(=O)[C@H](Cc2ccccc2)NC(=O)[C@@H](C)COC(=O)[C@H](Cc2ccccc2)NC1=O -0.295, CCN1C(C)=C(C(=O)OC)[C@@H](c2ccccc2)N2C(=O)[C@@]3(C(=O)OC)O[C@@]12[C@@H]1C(=O)N(c2ccccc2)C(=O)[C@@H]13 0.0305, CCCC/C=C/[C@H]([C@@H](O)Cc1ccccc1)N(CC#Cc1ccccc1)Cc1ccccc1Br -0.0195, Cc1ccc(S[C@]2(C(=O)NCCCN(C)C)CC(=O)N(C3CCCCC3)[C@@H]2c2ccc(CO)cc2I)cc1 1.39, CO[C@@H]1COC(=O)[C@H](C)NC(=O)CC=C[C@@H](C)[C@H](NS(=O)(=O)c2ccc(C)cc2)COC(=O)CC=C[C@@H]1C 0.0724, C=CCNC(=O)[C@H]1[C@@H]2C(=O)O[C@@H](c3ccccc3)[C@@H](c3ccccc3)N2[C@@H](c2ccccc2OCCO)[C@]12C(=O)N(C(=O)OCCOC)c1ccc(C#CCC(C(=O)OC)C(=O)OC)cc12 0.824, CC(=O)NCCCC[C@@H]1NC(=O)[C@@H]2C[C@H](C(=O)NCCCCCCN(C)C)[C@H](c3ccc(O)cc3)N2C1=O -2.63, O=C(NCC(O)CO)[C@]1(Cc2ccccc2)N=C(c2ccc(OCCCO)cc2)O[C@@H]1c1ccccc1 (some centres not stated) 0.267, C[C@H]1NC(=O)[C@@H](C)NC(=O)[C@@]23C(=O)N[C@@H](Cc4ccccc4)C2[C@H](C)[C@@]2(C)O[C@H]2C3/C=C/C/C=C\CNC1=O (some centres not stated) 0.234, CC(C)N1CC=CC23O[C@@H]4/C=C\CCCOC(=O)C4[C@H]2C(=O)N(CCO)[C@@H]3C1=O (some centres not stated) 0.716, C=CC[C@]1(C(=O)O)N=C(c2ccc(OCCCO)cc2)O[C@H]1c1ccccc1 0.211, CC(C)CNC(=O)[C@@]1(C)c2ccccc2C(=O)N(Cc2ccc(OC(F)(F)F)cc2)[C@H]1c1ccc(CO)cc1 1.09, CO[C@H]1COC(=O)[C@H](Cc2ccccc2)NC(=O)CC=C[C@@H](C)[C@H](OC)COC(=O)CC=C[C@@H]1C -1, C=C(COC)/C(=C/C[C@@H](OC(=O)c1ccncc1)c1ccc(OCCO)cc1)c1cc(C(=O)OC)ccc1OC 1.35, CSCC[C@@H]1NC(=O)CC=C[C@@H](C)COC(=O)[C@H](CCSC)NC(=O)CC=C[C@@H](C)COC1=O -1.73, O=C1OCC=C[C@H]2OC34C=CCN(Cc5ccccc5)C(=O)[C@H]3N(CCCCCO)C(=O)[C@@H]4[C@@H]12 (some centres not stated) -0.912, Cc1ccc(S[C@]2(C(=O)NCCN3CCOCC3)CC(=O)N(C3Cc4ccccc4C3)[C@@H]2c2ccc(CO)cc2I)cc1 0.591, COC(=O)C[C@H]1O[C@]2(C(=O)N(C)c3ccccc32)[C@@H](C)[C@@H]1[Si](C)(C)c1ccc(OC)cc1 -0.168, CC/C=C/C(=O)N(C[C@@H]1CCCO1)[C@@H]1CC(C(=O)NCCO)=C[C@H](Oc2c(I)cc(CO)cc2OC)[C@H]1O 1.31, C=C[C@H](OC)[C@@H](OC(=O)Nc1ccc(SC)cc1)c1ccc(OC)c(O)c1 -0.454, CN1C2C=C(c3ccc(CO)cc3)C(C3C(=O)N(C(N)=O)C(=O)C32)C1c1cccs1 (configuration not stated) -0.71, C=CCN(C(=O)C1N(c2ccc(CCO)cc2)C(=O)C2C(C(=O)O)C3C=CC21O3)C(C)(C)C (configuration not stated) -1.43
